Inconclusive results are not listed. The source made the active and inactive calls. The call rests on the fitted dose curve; in most records, active means well fitted activation curve with a large enough effect in the signal ratio in the repeat runs (not every such curve was filed as active); inconclusive means weak or mixed curves, or effect the other way; inactive means no such curve, though single readings can be large or run the other way; the % refers to the signal ratio.
Target: Peroxisome proliferator-activated receptor gamma (Homo sapiens) (UniProt P37231)
Test: qHTS assay to identify small molecule agonists of the peroxisome proliferator-activated receptor gamma (PPARg) signaling pathway (AID 743094)
Details: HEK293H PPARg-UAS-bla, beta-lactamase FRET ratio, 17 h; series mostly up to 57 µM; activation: at the top concentration
Text: U.S. Tox21 Program National Center for Advancing Translational Sciences [NCATS] NIH Chemical Genomics Center [NCGC] U.S. Environmental Protection Agency [EPA] National Institutes of Environmental Health Sciences [NIEHS] National Toxicology Program [NTP] U.S. Food and Drug Administration [FDA] Tox21 Assay Overview: The peroxisome proliferator-activated receptors (PPARs) are lipid-activated transcription factors of the nuclear receptor superfamily with three distinct subtypes namely PPAR alpha, PPAR delta (also called PPAR beta) and PPAR gamma (PPARg). All these subtypes heterodimerize with Retinoid X receptor (RXR) and these heterodimers regulate transcription of various genes. PPAR-gamma receptor (glitazone receptor) is involved in the regulation of glucose and lipid metabolism. To identify the compounds that activate PPAR-gamma signaling, GeneBLAzer PPAR gamma UAS-bla HEK293H cell line (Invitrogen, Carlsbad, CA, USA) containing a beta-lactamase reporter gene under control of the control of an upstream activator sequence (UAS) stably integrated into HEK293H cells was used to screen Tox21 compound library.
Tox21 Assay Protocol Summary: PPARg-bla cells were dispensed at 3000 cells/6uL/well in 1536-well black wall/clear bottom plates using a Multidrop Combi (Thermo Fisher Scientific, Waltham, MA) dispenser. After the assay plates were incubated at 37C and 5% CO2 for 5 h, 23 nL of compounds dissolved in DMSO, positive controls or DMSO only was transferred to the assay plate by a Pintool station (Kalypsys, San Diego, CA). The assay plates were incubated at 37C for 17 h. After 1 uL of LiveBLAzerTM B/G FRET substrate was added using a Bioraptr Flying Reagent Dispenser (FRD) workstation (Beckman Coulter, Indianapolis, IN, USA), the plates were incubated at room temperature for 1 h, and fluorescence intensity was measured by an Envision plate reader (PerkinElmer, Shelton, CT).
On the % scale 0 is the no-effect control and ±100 the full control effect.

Peroxisome proliferator-activated receptor gamma (Homo sapiens), sequence (P37231 whole entry, looked up): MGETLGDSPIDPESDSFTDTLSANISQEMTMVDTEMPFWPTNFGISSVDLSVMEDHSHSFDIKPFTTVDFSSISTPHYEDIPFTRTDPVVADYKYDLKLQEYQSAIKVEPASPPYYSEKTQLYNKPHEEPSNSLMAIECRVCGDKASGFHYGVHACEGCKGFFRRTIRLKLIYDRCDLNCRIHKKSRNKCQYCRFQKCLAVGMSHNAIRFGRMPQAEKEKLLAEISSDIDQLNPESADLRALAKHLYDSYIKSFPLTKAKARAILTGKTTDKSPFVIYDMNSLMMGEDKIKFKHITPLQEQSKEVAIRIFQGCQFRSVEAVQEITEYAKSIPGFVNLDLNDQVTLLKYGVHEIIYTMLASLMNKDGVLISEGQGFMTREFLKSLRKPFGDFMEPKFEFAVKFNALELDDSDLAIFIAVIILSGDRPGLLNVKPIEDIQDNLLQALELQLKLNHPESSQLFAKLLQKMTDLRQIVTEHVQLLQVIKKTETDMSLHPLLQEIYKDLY

Q: How did the “activation” value turn out when `C[n+]1ccccc1/C=N/O` was run?
A: -0.611% [at 26.2 µM] (inactive)

Q: How did the “activation” value turn out when `c1coc(Cn2cccc2)c1` was run?
A: 0.533% (inactive)

Q: `CC(C)OC(=O)C(C(=O)OC(C)C)=C1SC=CS1` was tested. Which “activation” value did it give?
A: -0.399% (inactive)

Q: How did the “activation” value turn out when `C=CC(=O)OCCOCCOCC` was run?
A: 8.34% (inactive)

Q: For `O=C(O)Cc1ccccc1Oc1ccc(Cl)cc1Cl`, which “activation” value is on record?
A: 5.66% (inactive)

Q: How did the “activation” value turn out when `CCCCc1ccc(Cl)cc1` was run?
A: -5.27% (inactive)

Q: How did the “activation” value turn out when `NCC1CCC(C(=O)Oc2ccc(CCC(=O)O)cc2)CC1` (stereo not given) was run?
A: 0.788% (inactive)

Q: For `CC(C)(C)OC=O`, which “activation” value is on record?
A: 1.62% [at 78.9 µM] (inactive)

Q: `CC1=C(O)C(=O)CO1` was tested. Which “activation” value did it give?
A: 3.19% (inactive)

Q: Which “activation” value does the source give for `COc1ccc(Cl)cc1C` here?
A: -2.4% [at 78.9 µM] (inactive)

Q: `CC(=O)SC[C@@H](C)C(=O)N1CCC[C@H]1C(=O)N[C@@H](Cc1ccccc1)C(=O)O` was tested. Which “activation” value did it give?
A: 3.91% (inactive)

Q: With `C[C@@H]1NC(=O)[C@@H](N)CNC(=O)[C@H](C2CCNC(N)=N2)NC(=O)/C(=C/NC(N)=O)NC(=O)[C@H](CNC(=O)C[C@@H](N)CCCN)NC1=O` (stereo not given in full) as the compound, how does the outcome read?
A: inactive

Q: How did the “activation” value turn out when `C=CCn1cc[n+](C)c1` was run?
A: -3.38% [at 78.9 µM] (inactive)

Q: With `NC[C@H]1O[C@H](O[C@H]2[C@H](O)[C@@H](O[C@H]3O[C@H](CO)[C@@H](O)[C@H](N)[C@H]3O)[C@H](N)C[C@@H]2N)[C@H](N)[C@@H](O)[C@@H]1O` as the compound, how does the outcome read?
A: inactive

Q: `CCN1CCN(C(=O)N[C@@H](C(=O)N[C@@H]2C(=O)N3C(C(=O)O)=C(CSc4nnnn4C)CS[C@H]23)c2ccc(O)cc2)C(=O)C1=O` was tested. Which “activation” value did it give?
A: 0.177% (inactive)

Q: For `C=CCCCCCCCCCCCCCC`, which “activation” value is on record?
A: -3.25% [at 26.2 µM] (inactive)

Q: Which “activation” value does the source give for `Nc1ccc(C(=O)NCC(=O)O)cc1` here?
A: 1.68% [at 26.2 µM] (inactive)

Q: With `CCOCCOCCOC(C)=O` as the compound, how does the “activation” value read?
A: 1.58% [at 78.9 µM] (inactive)

Q: Which “activation” value does the source give for `COc1cc2nc(N3CCN(C(=O)C4CCCO4)CC3)nc(N)c2cc1OC` (stereo not given) here?
A: 1.18% (inactive)

Q: For `CN(C)CCC[C@@]1(c2ccc(F)cc2)OCc2cc(C#N)ccc21`, which “activation” value is on record?
A: 1.58% (inactive)

Q: Which “activation” value does the source give for `Cc1ccc(Br)cc1` here?
A: 0.473% (inactive)

Q: How did the “activation” value turn out when `COc1cc(OC)cc(OC)c1` was run?
A: -0.29% (inactive)

Q: `CCCCCCCCCCCCCC(=O)OCC` was tested. Which “activation” value did it give?
A: -0.429% (inactive)

Q: How did the “activation” value turn out when `Cc1cccc(N)n1` was run?
A: -0.333% [at 78.9 µM] (inactive)

Q: `COC(=O)c1c(C)cc(O)c(C)c1O` was tested. Which “activation” value did it give?
A: 0.634% (inactive)

Q: For `CC(O)C(CO)C(C)O` (stereo not given), which “activation” value is on record?
A: 2.71% [at 78.9 µM] (inactive)

Q: With `N=C(N)N` as the compound, how does the “activation” value read?
A: -3.51% (inactive)

Q: For `NNC(=O)CCCCC(=O)NN`, which “activation” value is on record?
A: 1.02% (inactive)

Q: Which “activation” value does the source give for `CCCC(C)C(O)CC` (stereo not given) here?
A: 0.866% (inactive)

Q: With `CC(C)(Sc1cc(C(C)(C)C)c(O)c(C(C)(C)C)c1)Sc1cc(C(C)(C)C)c(O)c(C(C)(C)C)c1` as the compound, how does the “activation” value read?
A: -1.02% [at 26.2 µM] (inactive)

Q: How did the “activation” value turn out when `N=C(N)S(=O)O` was run?
A: -2.19% (inactive)

Q: Which “activation” value does the source give for `CC(C)(C)C(=O)NCCCC(=O)O` here?
A: -3% (inactive)

Q: With `CCCCCCCCCCCCCCCC/C=C/C1CC(=O)OC1=O` (stereo not given) as the compound, how does the “activation” value read?
A: -1.45% (inactive)

Q: How did the “activation” value turn out when `OCCC(F)(F)C(F)(F)C(F)(F)C(F)(F)C(F)(F)C(F)(F)F` was run?
A: 3.44% (inactive)

Q: `Cc1ccc(N)nc1` was tested. Which “activation” value did it give?
A: -1.36% (inactive)

Q: With `O=Cc1ccccc1S(=O)(=O)O` as the compound, how does the “activation” value read?
A: -4.15% (inactive)

Q: With `O=C(O)CCCCCCCCCC(=O)O` as the compound, how does the “activation” value read?
A: -4.79% (inactive)

Q: Which “activation” value does the source give for `CC(C)C[P+](C)(CC(C)C)CC(C)C` here?
A: 0.843% [at 78.9 µM] (inactive)

Q: Which “activation” value does the source give for `CCC(C)c1nccnc1OC` (stereo not given) here?
A: 5.85% (inactive)

Q: `CN(C)CCc1c[nH]c2ccc(C[C@H]3COC(=O)N3)cc12` was tested. Which “activation” value did it give?
A: -0.0007% (inactive)

— PubChem BioAssay (Tox21)
